Common to all, as to experiment: DAPPL (digital affinity profiling via proximity ligation, sequencing); 10 mM Tris-HCl pH 7.5, 50 mM NaCl, 1 mM DTT, 4% glycerol, room temperature, 30 min; GST-TFs on glutathione beads, 16-mer random dsDNA library, 0.1% formaldehyde crosslink after washing; high values mean tight binding
One assay concerns the target T1, FEV (Homo sapiens, UniProt Q99581 1-238).
T1 sequence: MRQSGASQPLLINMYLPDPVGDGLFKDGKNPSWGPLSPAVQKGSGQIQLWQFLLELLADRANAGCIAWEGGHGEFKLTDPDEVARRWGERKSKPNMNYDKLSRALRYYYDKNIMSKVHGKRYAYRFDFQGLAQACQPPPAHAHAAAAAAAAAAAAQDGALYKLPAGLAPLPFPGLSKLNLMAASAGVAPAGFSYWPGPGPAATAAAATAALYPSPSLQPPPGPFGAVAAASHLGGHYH
The settings on record: protein: recombinant; tags: N-terminal GST; dsDNA, one strand shown. In a few lines: (§1)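 Binding signal is given per hexamer as its read frequency for a factor divided by its frequency in the tag-only sample. GST-fused human transcription factors were expressed in yeast, captured on glutathione beads, barcoded with DNA and pooled with that sample, then incubated with 200 nmole of a 16-mer random double-stranded DNA library in Tris/NaCl/DTT/glycerol buffer for 30 min at room temperature. The pools were then washed, crosslinked, proximity-ligated, amplified by PCR and sequenced on an Illumina NextSeq500.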

The target in another assay is ETV5 (Homo sapiens, UniProt P41161 1-510). The settings on record: protein: recombinant; tags: N-terminal GST; dsDNA, one strand shown. In a few lines:
as §1

The target of another assay is HSF1 (Homo sapiens, UniProt Q00613 1-529). The conditions noted are these: protein: recombinant; tags: N-terminal GST; chain copies: 3; dsDNA, one strand shown. Summed up: as §1
Chain of HSF1 (Q00613 whole entry): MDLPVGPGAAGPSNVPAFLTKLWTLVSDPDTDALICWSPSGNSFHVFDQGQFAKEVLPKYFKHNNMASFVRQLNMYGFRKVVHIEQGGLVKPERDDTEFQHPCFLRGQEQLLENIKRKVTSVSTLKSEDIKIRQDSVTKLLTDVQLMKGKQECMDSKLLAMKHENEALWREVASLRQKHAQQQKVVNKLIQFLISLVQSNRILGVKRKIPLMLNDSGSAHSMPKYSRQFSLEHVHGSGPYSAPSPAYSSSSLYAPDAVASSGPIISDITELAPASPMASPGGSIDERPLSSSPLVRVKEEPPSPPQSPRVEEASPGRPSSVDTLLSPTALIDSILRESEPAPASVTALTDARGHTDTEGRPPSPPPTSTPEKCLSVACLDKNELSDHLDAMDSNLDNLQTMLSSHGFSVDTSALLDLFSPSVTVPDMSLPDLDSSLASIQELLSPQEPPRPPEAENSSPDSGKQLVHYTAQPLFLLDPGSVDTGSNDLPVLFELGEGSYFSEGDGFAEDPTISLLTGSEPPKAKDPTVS
The target of a further assay is T2, SPIC (Homo sapiens, UniProt Q8N5J4 1-248).
T2 sequence: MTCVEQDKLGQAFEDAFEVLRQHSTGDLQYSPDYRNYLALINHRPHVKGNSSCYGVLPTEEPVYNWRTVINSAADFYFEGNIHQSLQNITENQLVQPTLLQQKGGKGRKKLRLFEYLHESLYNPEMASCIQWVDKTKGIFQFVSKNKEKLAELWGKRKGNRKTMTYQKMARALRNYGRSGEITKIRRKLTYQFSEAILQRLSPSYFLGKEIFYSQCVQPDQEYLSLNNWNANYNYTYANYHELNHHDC
The conditions noted are these: protein: recombinant; tags: N-terminal GST; dsDNA, one strand shown. In a few lines: as §1

For another assay, the target named is ELF4 (Homo sapiens, UniProt Q99607 1-663). The settings on record: protein: recombinant; tags: N-terminal GST; dsDNA, one strand shown. In a few lines:
as §1

For a further assay, the target named is T3, ELK4 (Homo sapiens, UniProt P28324-2 1-405).
T3 sequence: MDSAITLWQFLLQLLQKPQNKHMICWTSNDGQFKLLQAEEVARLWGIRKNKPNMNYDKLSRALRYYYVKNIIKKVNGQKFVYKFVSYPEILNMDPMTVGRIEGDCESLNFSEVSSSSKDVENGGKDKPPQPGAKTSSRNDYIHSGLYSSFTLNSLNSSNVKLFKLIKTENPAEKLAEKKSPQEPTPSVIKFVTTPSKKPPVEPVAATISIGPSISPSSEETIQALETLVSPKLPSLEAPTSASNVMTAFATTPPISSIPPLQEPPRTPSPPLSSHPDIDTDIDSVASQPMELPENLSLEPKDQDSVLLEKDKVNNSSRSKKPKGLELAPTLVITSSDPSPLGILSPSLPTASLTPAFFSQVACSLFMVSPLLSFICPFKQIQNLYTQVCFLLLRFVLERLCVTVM
The settings on record: protein: recombinant; tags: N-terminal GST; dsDNA, one strand shown. Summed up:
as §1

The target of a further assay is T4, ETV2 (Homo sapiens, UniProt O00321 1-342).
T4 sequence: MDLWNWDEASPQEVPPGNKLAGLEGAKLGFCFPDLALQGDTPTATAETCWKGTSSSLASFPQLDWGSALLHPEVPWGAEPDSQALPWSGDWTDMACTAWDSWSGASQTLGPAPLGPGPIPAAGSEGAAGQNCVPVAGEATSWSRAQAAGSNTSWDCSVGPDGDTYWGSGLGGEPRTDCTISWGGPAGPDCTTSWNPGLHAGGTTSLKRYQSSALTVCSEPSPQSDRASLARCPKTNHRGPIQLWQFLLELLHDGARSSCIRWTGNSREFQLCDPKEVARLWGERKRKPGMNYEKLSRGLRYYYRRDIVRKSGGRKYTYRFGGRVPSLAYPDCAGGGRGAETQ
The conditions noted are these: protein: recombinant; tags: N-terminal GST; dsDNA, one strand shown. Summed up:
as §1

For another assay, the target named is T5, ELF3 (Homo sapiens, UniProt P78545 1-371).
T5 sequence: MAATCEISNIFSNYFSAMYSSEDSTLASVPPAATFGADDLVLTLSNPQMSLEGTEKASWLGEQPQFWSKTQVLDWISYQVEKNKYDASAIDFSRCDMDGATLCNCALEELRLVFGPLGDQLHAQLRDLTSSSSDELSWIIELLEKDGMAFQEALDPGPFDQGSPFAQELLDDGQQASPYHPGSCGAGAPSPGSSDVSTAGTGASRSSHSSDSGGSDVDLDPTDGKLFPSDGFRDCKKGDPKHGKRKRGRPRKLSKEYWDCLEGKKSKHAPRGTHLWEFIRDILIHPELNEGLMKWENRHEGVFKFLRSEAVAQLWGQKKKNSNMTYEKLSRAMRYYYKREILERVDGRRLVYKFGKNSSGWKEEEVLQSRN
The settings on record: protein: recombinant; tags: N-terminal GST; dsDNA, one strand shown. In a few lines:
as §1

The next assay concerns the target CRX (Homo sapiens, UniProt O43186 1-299). The conditions noted are these: protein: recombinant; tags: N-terminal GST; dsDNA, one strand shown. Summed up: as §1
The target of the next assay is ETV1 (Homo sapiens, UniProt P50549 1-477). The settings on record: protein: recombinant; tags: N-terminal GST; dsDNA, one strand shown. Summed up:
as §1

A further assay concerns the target T6, ERF (Homo sapiens, UniProt P50548 1-548).
T6 sequence: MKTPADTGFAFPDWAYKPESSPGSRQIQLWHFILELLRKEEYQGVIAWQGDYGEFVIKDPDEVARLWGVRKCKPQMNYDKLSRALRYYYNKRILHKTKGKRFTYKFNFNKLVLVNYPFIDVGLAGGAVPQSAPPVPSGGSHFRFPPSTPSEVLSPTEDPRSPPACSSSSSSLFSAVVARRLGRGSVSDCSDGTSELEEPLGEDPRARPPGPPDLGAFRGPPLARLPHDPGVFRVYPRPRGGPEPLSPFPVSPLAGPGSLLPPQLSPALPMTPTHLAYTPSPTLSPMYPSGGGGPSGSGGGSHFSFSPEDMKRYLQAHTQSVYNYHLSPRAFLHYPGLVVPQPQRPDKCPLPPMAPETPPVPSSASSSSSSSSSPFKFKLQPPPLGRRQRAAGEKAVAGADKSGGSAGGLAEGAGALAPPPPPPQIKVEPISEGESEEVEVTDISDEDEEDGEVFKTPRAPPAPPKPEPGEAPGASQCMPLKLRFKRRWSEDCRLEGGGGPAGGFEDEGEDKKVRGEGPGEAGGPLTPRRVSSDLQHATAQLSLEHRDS
The settings on record: protein: recombinant; tags: N-terminal GST; dsDNA, one strand shown. In a few lines: as §1

For a further assay, the target named is T7, ETV3L (Homo sapiens, UniProt Q6ZN32 1-361).
T7 sequence: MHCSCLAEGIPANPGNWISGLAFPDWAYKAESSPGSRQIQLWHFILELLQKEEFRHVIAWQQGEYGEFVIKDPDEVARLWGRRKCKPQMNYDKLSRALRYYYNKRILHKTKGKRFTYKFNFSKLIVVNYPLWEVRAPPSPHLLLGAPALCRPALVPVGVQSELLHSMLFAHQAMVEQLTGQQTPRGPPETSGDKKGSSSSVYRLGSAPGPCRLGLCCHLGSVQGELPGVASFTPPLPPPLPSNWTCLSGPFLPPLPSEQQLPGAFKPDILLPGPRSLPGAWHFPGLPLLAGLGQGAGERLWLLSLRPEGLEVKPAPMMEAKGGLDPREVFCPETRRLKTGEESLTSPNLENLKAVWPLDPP
The settings on record: protein: recombinant; tags: N-terminal GST; dsDNA, one strand shown. Summed up: as §1

A further assay has as its target T8, ETS2 (Homo sapiens, UniProt P15036 1-469).
T8 sequence: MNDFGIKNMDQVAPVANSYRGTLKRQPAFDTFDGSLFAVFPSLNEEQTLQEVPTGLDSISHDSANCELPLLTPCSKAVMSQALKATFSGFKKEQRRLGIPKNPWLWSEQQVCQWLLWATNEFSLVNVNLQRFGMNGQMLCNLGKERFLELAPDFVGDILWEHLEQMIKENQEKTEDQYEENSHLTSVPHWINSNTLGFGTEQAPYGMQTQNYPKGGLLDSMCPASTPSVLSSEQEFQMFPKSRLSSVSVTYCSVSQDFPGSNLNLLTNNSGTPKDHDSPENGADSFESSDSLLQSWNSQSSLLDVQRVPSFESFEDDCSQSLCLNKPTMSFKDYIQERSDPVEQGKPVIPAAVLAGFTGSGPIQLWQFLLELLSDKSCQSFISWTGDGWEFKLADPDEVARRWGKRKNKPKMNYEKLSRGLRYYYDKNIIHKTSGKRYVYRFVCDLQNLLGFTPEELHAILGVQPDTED
The settings on record: protein: recombinant; tags: N-terminal GST; dsDNA, one strand shown. Summed up: as §1

The target of a further assay is T9, SPDEF (Homo sapiens, UniProt O95238 1-335).
T9 sequence: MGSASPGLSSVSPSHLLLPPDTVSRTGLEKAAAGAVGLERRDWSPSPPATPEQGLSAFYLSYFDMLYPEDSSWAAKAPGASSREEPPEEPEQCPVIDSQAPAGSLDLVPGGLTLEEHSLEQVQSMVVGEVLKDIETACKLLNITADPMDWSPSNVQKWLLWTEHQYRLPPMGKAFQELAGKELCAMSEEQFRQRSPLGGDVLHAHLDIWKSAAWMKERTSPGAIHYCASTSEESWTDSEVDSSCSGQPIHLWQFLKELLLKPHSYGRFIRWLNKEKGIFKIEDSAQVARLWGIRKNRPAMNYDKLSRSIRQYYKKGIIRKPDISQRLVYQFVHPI
The conditions noted are these: protein: recombinant; tags: N-terminal GST; dsDNA, one strand shown. Summed up:
as §1

For a further assay, the target named is T10, ETV7 (Homo sapiens, UniProt Q9Y603 1-341).
T10 sequence: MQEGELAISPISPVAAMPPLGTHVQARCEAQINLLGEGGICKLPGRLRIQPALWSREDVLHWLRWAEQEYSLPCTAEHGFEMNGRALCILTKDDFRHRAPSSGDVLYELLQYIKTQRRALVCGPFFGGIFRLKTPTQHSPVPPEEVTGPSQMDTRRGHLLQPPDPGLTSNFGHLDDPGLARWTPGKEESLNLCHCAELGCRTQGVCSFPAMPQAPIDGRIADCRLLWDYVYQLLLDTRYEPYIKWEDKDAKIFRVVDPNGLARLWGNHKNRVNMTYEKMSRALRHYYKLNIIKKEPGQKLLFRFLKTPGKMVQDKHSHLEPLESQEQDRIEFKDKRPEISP
The settings on record: protein: recombinant; tags: N-terminal GST; dsDNA, one strand shown. In a few lines: as §1

A further assay deals with T11, ELF5 (Homo sapiens, UniProt Q9UKW6-2 1-255).
T11 sequence: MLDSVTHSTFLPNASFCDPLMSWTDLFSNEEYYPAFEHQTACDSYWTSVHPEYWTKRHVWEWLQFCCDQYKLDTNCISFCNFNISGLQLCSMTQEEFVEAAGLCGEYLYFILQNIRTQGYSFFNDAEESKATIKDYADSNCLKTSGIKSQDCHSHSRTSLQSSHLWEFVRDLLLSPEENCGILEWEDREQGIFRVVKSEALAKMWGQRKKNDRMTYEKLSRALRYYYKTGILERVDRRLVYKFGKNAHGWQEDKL
The settings on record: protein: recombinant; tags: N-terminal GST; dsDNA, one strand shown. Summed up: as §1

In the next assay the target is T12, ETV3 (Homo sapiens, UniProt P41162-2 1-143).
T12 sequence: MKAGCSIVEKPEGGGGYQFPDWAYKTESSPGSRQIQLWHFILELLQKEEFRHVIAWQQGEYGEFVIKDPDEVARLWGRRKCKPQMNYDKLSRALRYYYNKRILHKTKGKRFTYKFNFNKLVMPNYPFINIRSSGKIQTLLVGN
The conditions noted are these: protein: recombinant; tags: N-terminal GST; dsDNA, one strand shown. Summed up:
as §1

Another assay deals with ETV6 (Homo sapiens, UniProt P41212 1-452). The settings on record: protein: recombinant; tags: N-terminal GST; dsDNA, one strand shown. Summed up: as §1
Chain of ETV6 (P41212 whole entry): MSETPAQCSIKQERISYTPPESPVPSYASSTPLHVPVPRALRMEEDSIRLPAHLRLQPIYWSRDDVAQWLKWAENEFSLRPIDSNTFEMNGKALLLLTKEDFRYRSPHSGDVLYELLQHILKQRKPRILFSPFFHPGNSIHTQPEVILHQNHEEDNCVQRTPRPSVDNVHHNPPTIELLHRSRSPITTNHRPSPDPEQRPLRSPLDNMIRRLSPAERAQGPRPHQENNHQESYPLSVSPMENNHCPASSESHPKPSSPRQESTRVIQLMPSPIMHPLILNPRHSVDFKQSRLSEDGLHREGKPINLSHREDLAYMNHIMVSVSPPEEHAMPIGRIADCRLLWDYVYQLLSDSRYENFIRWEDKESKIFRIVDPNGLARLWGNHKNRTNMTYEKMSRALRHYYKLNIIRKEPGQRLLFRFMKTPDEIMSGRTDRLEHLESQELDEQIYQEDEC

Chain of CRX (O43186 whole entry): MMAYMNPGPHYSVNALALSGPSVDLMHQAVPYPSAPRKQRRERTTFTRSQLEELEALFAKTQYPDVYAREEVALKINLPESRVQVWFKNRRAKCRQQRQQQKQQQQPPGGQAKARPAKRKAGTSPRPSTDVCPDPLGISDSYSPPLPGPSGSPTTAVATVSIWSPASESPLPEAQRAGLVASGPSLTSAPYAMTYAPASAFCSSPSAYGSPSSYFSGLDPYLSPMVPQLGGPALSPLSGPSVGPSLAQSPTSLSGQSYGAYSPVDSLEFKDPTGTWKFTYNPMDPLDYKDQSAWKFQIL
Chain of ETV5 (P41161 whole entry): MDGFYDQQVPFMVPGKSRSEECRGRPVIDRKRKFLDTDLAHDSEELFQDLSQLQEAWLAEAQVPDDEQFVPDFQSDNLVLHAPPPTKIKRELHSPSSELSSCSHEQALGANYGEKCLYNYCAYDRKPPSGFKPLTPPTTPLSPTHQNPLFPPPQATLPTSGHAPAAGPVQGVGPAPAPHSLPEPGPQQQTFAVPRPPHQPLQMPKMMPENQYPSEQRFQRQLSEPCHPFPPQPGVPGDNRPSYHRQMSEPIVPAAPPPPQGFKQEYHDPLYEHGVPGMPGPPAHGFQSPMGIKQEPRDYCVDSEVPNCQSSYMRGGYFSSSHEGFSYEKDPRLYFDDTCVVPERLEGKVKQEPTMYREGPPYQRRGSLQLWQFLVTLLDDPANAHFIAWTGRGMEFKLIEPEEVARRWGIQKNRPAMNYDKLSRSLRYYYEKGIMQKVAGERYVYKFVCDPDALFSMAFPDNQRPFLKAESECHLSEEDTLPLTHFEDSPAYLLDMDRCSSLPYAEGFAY
Chain of ELF4 (Q99607 whole entry): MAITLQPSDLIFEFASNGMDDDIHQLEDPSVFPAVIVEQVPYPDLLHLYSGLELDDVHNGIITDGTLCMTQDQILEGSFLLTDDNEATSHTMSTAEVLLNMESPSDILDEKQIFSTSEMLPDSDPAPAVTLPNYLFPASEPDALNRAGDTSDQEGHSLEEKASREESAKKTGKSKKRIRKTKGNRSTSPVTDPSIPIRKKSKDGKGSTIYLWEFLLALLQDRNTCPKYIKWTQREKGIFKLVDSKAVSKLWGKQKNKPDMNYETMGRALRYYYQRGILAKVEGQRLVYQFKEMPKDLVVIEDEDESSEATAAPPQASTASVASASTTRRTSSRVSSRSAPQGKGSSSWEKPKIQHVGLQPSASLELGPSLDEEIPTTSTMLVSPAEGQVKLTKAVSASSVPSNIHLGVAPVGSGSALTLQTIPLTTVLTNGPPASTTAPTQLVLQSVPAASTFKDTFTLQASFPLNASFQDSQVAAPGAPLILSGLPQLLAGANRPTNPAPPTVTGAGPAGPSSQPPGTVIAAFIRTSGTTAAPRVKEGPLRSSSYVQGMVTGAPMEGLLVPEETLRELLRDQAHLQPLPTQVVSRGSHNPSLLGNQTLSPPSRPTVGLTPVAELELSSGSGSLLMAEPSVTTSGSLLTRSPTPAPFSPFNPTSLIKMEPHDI
Chain of ETV1 (P50549 whole entry): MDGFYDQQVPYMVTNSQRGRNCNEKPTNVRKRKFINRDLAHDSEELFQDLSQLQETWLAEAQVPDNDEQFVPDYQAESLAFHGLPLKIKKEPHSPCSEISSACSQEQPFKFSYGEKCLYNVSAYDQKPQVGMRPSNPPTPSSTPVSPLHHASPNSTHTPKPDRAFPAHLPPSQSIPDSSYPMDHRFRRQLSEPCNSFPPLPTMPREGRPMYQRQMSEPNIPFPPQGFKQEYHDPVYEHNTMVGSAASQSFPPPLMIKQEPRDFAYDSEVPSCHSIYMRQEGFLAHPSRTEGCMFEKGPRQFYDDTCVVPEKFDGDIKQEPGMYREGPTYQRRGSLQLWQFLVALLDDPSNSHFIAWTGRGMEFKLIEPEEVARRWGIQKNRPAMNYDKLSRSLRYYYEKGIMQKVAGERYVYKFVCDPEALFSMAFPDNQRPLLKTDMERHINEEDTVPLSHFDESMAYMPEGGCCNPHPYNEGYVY

With TCACAC, the binding signal with FEV was 1.35 fold enrichment (6-mer frequency, TF over GST control); with ETV5 it was 1.31 fold enrichment (6-mer frequency, TF over GST control); with HSF1 it was 1.06 fold enrichment (6-mer frequency, TF over GST control); with SPIC, 1.24 fold enrichment (6-mer frequency, TF over GST control); with ELF4, 1.36 fold enrichment (6-mer frequency, TF over GST control); with ELK4, 1.31 fold enrichment (6-mer frequency, TF over GST control). The binding signal with ETV2 is 1.29 fold enrichment (6-mer frequency, TF over GST control); with ELF3, 1.19 fold enrichment (6-mer frequency, TF over GST control); with CRX, 1.07 fold enrichment (6-mer frequency, TF over GST control); in the assay with ETV1, 1.33 fold enrichment (6-mer frequency, TF over GST control); with ERF it was 1.26 fold enrichment (6-mer frequency, TF over GST control); in the assay with ETV3L, 1.32 fold enrichment (6-mer frequency, TF over GST control). Besides, the binding signal was 1.33 fold enrichment (6-mer frequency, TF over GST control) with ETS2; 1.16 fold enrichment (6-mer frequency, TF over GST control) in the assay with SPDEF; 1.27 fold enrichment (6-mer frequency, TF over GST control) with ETV7; 1.26 fold enrichment (6-mer frequency, TF over GST control) in the assay with ELF5; 1.27 fold enrichment (6-mer frequency, TF over GST control) with ETV3; 1.33 fold enrichment (6-mer frequency, TF over GST control) with ETV6.

Source of the values: paper PMC7862700, “An all-to-all approach to the identification of sequence-specific readers for epigenetic DNA modifications on cytosine”.
